Source: the supplement of paper PMC12645437, “Orthogonal IMiD-Degron Pairs Induce Selective Protein Degradation in Cells” (ACS Chemical Biology, 2025)
Over roughly 8,300 sequences, “log2 fold change of degron read counts, EGFP-low vs EGFP+ sorted cells (limma voom), compound-induced degradation” has its median near -1.1; the highest 2% begin near 3.2. The list comes from a sample in which the highest values are over-represented; it also holds similar and randomly drawn sequences.

T1: CRBN, Q96SW2
T1 chain: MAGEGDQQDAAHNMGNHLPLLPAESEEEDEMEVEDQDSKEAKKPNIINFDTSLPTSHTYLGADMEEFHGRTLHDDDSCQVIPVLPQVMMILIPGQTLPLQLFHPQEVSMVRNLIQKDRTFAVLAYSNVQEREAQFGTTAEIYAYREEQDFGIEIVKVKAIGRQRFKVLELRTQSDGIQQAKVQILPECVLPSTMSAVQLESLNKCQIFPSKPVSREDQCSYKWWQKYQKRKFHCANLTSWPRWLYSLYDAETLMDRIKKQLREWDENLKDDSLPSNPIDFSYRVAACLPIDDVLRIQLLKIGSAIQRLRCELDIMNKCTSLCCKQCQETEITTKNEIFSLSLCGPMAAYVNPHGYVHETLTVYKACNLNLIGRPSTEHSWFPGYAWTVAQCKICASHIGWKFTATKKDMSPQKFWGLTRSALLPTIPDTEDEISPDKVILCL


Molecular target: T1, CRBN, Q96SW2
Experiment: log2 fold change of degron read counts, EGFP-low vs EGFP+ sorted cells (limma voom), compound-induced degradation; higher = more compound-induced degradation of the degron-EGFP fusion; degrons are variants of IKZF1/3 zinc finger 2; compound dose not given here
Details: Jurkat, 18 h
[1] = compound: compound 19 (5-tert-butyl-thalidomide)
[2] = compound: compound 22 (5-morpholino-thalidomide)
[3] = compound: compound 33 (diphenyl IMiD analogue)
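Further: pooled lentiviral library of zinc finger degron-EGFP fusions in mCherry-positive Jurkat cells, FACS-sorted after compound exposure, with degron abundance counted by next-generation sequencing.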

| Sequence | log2 fold change of degron read counts [1] | log2 fold change of degron read counts [2] | log2 fold change of degron read counts [3] | log2 fold change of degron read counts (compound: thalidomide) |
| --- | --- | --- | --- | --- |
| FSCDVCGALFTQKGNLLRHIKL [46F_47S_49D_50V_52G_53A_54L_55F_67L_, Q9UKT9] | -1.17 | -1.66 | 0.461 | -2.2 |
| FECEQCGAGFTQKGNLLRHIKL [46F_47E_49E_50Q_52G_53A_54G_55F_67L_, Q9UKT9] | -1.66 | -2.94 | -1.37 | -1.37 |
| FRCSVCGHNFTQKGNLLRHIKL [46F_47R_49S_50V_52G_53H_54N_55F_67L_, Q9UKT9] | -2.2 | -2.6 | -2.8 | -2.89 |
| FICEICGHSFTQKGNLLRHIKL [46F_47I_49E_50I_52G_53H_54S_55F_67L_, Q9UKT9] | -3.27 | -2.78 | -2.2 | -2.17 |
| FCCDICGAEFTQKGNLLRHIKL [46F_47C_49D_50I_52G_53A_54E_55F_67L_, Q9UKT9] | 0.189 | -0.292 | -0.603 | -0.702 |
| FTCNQCGHTFTQKGNLLRHIKL [46F_47T_49N_50Q_52G_53H_54T_55F_67L_, Q9UKT9] | -3.38 | -3.31 | -3.66 | -2.92 |
| FMCDVCGAIFTQKGNLLRHIKL [46F_47M_49D_50V_52G_53A_54I_55F_67L_, Q9UKT9] | -2.28 | -2.09 | 0.171 | -1.7 |
| FWCNICGARFTQKGNLLRHIKL [46F_47W_49N_50I_52G_53A_54R_55F_67L_, Q9UKT9] | 2.19 | 3.34 | 0.85 | 0.523 |
| FYCNICGARFTQKGNLLRHIKL [46F_47Y_49N_50I_52G_53A_54R_55F_67L_, Q9UKT9] | 1.83 | 2.47 | -0.345 | -0.644 |
| FQCNICGARFTQKGNLLRHIKL [46F_47Q_49N_50I_52G_53A_54R_55F_67L_, Q9UKT9] | -0.916 | 0.973 | 0.399 | 3.26 |
| FTCNICGARFTQKGNLLRHIKL [46F_47T_49N_50I_52G_53A_54R_55F_67L_, Q9UKT9] | 0.313 | 1.57 | 0.916 | 2.41 |
| FLCNICGARFTQKGNLLRHIKL [46F_47L_49N_50I_52G_53A_54R_55F_67L_, Q9UKT9] | -1.1 | -1.89 | -0.701 | 0.842 |
| FNCNICGARFTQKGNLLRHIKL [46F_47N_49N_50I_52G_53A_54R_55F_67L_, Q9UKT9] | 1.28 | 0.255 | -1.05 | -0.266 |
| LHCPICGFWCTQKGNLLRHIKL [46L_47H_49P_50I_52G_53F_54W_55C_67L_, Q9UKT9] | 1.34 | 1.54 | 2.54 | 1.59 |
| FQCPICGHNFTQKGNLLRHIKL [46F_47Q_49P_50I_52G_53H_54N_55F_67L_, Q9UKT9] | -2.9 | -1.92 | -1.21 | 0.375 |
| LFCPICGFTCTQKGNLLRHIKL [46L_47F_49P_50I_52G_53F_54T_55C_67L_, Q9UKT9] | 3.39 | 3.54 | 2.49 | 2.69 |
| LHCPICGFTCTQKGNLLRHIKL [46L_47H_49P_50I_52G_53F_54T_55C_67L_, Q9UKT9] | 2.75 | 2.97 | 2.8 | 2.34 |
| LICPICGFTCTQKGNLLRHIKL [46L_47I_49P_50I_52G_53F_54T_55C_67L_, Q9UKT9] | 0.369 | 2.36 | 2.13 | 2.81 |
| LKCPICGFTCTQKGNLLRHIKL [46L_47K_49P_50I_52G_53F_54T_55C_67L_, Q9UKT9] | -0.865 | -1.65 | -1.59 | 0.662 |
| LLCPICGFTCTQKGNLLRHIKL [46L_47L_49P_50I_52G_53F_54T_55C_67L_, Q9UKT9] | 0.147 | 0.286 | 1.38 | 2.64 |
| LRCPICGFTCTQKGNLLRHIKL [46L_47R_49P_50I_52G_53F_54T_55C_67L_, Q9UKT9] | 0.326 | 0.593 | 1.93 | 2.23 |
| LACPICGFTCTQKGNLLRHIKL [46L_47A_49P_50I_52G_53F_54T_55C_67L_, Q9UKT9] | 3.68 | 3.23 | 2.51 | 2.61 |
| LSCPICGFTCTQKGNLLRHIKL [46L_47S_49P_50I_52G_53F_54T_55C_67L_, Q9UKT9] | 3.13 | 2.83 | 2.48 | 2.59 |
| LMCPICGFTCTQKGNLLRHIKL [46L_47M_49P_50I_52G_53F_54T_55C_67L_, Q9UKT9] | -0.0285 | 1.97 | 2.76 | 2.79 |
| LTCPICGFTCTQKGNLLRHIKL [46L_47T_49P_50I_52G_53F_54T_55C_67L_, Q9UKT9] | 1.57 | 3.31 | 2.65 | 3.44 |
| LVCPICGFTCTQKGNLLRHIKL [46L_47V_49P_50I_52G_53F_54T_55C_67L_, Q9UKT9] | 1.27 | 2.61 | 2.22 | 3.21 |
| LQCPICGFTCTQKGNLLRHIKL [46L_47Q_49P_50I_52G_53F_54T_55C_67L_, Q9UKT9] | 1.75 | 2.59 | 2.54 | 3.66 |
| FICNQCGHNFTQKGNLLRHIKL [46F_47I_49N_50Q_52G_53H_54N_55F_67L_, Q9UKT9] | -2.7 | -3.24 | -2.97 | -2.3 |
